Hits are enriched below; roughly 21% of the tested compounds scored in any of these assays.
NS1 inh: qHTS Assay for Inhibitors of Influenza NS1 Protein Function. AID 2326, 2010. 270,000 compounds, 0.4% hits. Potency, µM (highest dose often 46.1 µM); calls by dose curve; note: actives are rising curves; nearly all actives have a fitted effect of over 50% in size
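OD600 was taken as the measure of yeast growth restored by compound in an NS1-expressing S. cerevisiae strain. Cells had been washed out of glucose medium and diluted 1:100 into galactose -URA medium, pH 6.0.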
Cycloheximide cs: Cycloheximide Counterscreen for Small Molecule Inhibitors of Shiga Toxin | max response, % | 300,000 compounds, 12% hits | AID 2314, 2010 | cell reporter, cycloheximide protein synthesis inhibition counterscreen; in the data active = max response mostly above about 13%, no sharp cut-off; inactive = mostly below about 14%; note: read at 38.3 µM for the half of the compounds with a filed dose
Giardia FBPA inh: qHTS Assay for Inhibitors of Fructose-1,6-bisphosphate Aldolase from Giardia Lamblia | A8B2U2 | purified Giardia FBPA | Potency, µM (highest dose often 59.6 µM), hits mostly inhibitors | 290,000 compounds, 0.71% hits; note: nearly all actives have a fitted effect of over 55% in size
Target sequence (A8B2U2 whole entry, looked up): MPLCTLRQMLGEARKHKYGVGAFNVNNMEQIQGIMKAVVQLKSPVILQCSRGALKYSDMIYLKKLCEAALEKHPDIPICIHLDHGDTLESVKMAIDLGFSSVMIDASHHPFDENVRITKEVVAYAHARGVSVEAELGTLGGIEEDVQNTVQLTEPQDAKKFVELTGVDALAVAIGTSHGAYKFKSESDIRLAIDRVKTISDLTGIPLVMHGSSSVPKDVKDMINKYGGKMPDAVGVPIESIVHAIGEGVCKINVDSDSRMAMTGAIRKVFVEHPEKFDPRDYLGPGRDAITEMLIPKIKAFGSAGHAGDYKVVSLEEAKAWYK
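40 nM FBPA preincubated 10 min at RT with compound (up to 57.5 uM final), then substrate plus GAPDH/TPI/NAD/arsenate coupling and diaphorase/resazurin added. Fluorescence read after 20 min at RT, 525/598 nm.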
Pf growth 48h: Primary qHTS for delayed death inhibitors of the malarial parasite plastid, 48 hour incubation | AID 504832, 2011 | Potency, µM (titrated, usually from 28.7 µM), actives largely listed as inhibitors | 310,000 compounds, 5.9% hits | P. falciparum luciferase growth in erythrocytes, 48 h
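Luminescence readout; reporter = integrated firefly luciferase in P. falciparum. RBC culture at 2% hematocrit, 0.1% parasitemia final, 37 C/5% CO2; decreased signal taken as growth inhibition.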
Shiga inhibitor: A qHTS for Small Molecule Inhibitors of Shiga Toxin; Vero cells, Shiga toxin protein synthesis inhibition reporter; inhibition, % at 38.7 µM; 290,000 compounds, 9.2% hits; AID 2315, 2010; in the data active = inhibition mostly above about 28%, no sharp cut-off; inactive = mostly below about 43%
Pf growth 96h: Primary qHTS for delayed death inhibitors of the malarial parasite plastid, 96 hour incubation; AID 504834, 2011; P. falciparum luciferase reporter growth, 96 h; 320,000 compounds, 6.9% hits; Potency, µM (titrated, usually from 28.7 µM), actives largely listed as inhibitors
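Luminescence readout: decreased luciferase signal marks inhibited growth of reporter-expressing P. falciparum in infected red cells (2% hematocrit, 0.05% parasitemia final), exposed to compound two generations (96 h, 37 C, 5% CO2).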
A number is an active result; – = inactive; ? = inconclusive; · = no result shown; [ ] = another dose, or the depositor's remark. Unless noted, calls come from the whole dose curve; as a rule, active = well fitted curve in the direction sought with a large enough effect; inconclusive = small, poorly fitted or top-dose-only effect, or another doubt; inactive = no such curve, though single readings can be large; an effect the other way counts as inactive or inconclusive.

SMILES | NS1 inh | Cycloheximide cs | Giardia FBPA inh | Pf growth 48h | Shiga inhibitor | Pf growth 96h
CN(C)C1(CNC(=O)Nc2ccc(Cl)c(Cl)c2)CCCCC1 | – | – | – | – | – | ?
c1ccc2sc(SCSc3nc4ccccc4s3)nc2c1 | – | – | – | – | – | –
COc1ccc(-n2nnc3c(SCC(=O)c4ccccc4)ncnc32)cc1 | – | – | – | – | – | 1.85µM
CCCn1c(COc2ccc(C(=O)O)cc2)nc2ccccc21 | – | – | – | – | · | –
CCOc1ccc(C2CC(c3ccccc3C)n3nc(N)nc3N2)cc1 (configuration not stated) | ? | – | – | – | – | ?
Cc1cc2nc3c(=O)[nH]c(=S)[nH]c3nc2cc1NC(=O)C(F)(F)F | – | – | ? | · | – | –
Cc1ccc(C)c(S(=O)(=O)c2c(N)n(/N=C/c3ccco3)c3nc4ccccc4nc23)c1 | – | – | – | 10µM | – | ?
O=C1C=C(c2cccc(Cl)c2)C[C@@H](c2ccc(Cl)cc2)C1 | · | · | · | 3.3µM | · | 2.1µM
Cc1ccc(N=Nc2c(O)ccc3cc(S(=O)(=O)O)ccc23)cc1 | – | · | · | · | · | ·
CN1CCN(C(=O)/C=C/c2ccc(Cl)c(Cl)c2)CC1 | – | 37 | – | – | – | –
Cc1ccc(C2=NN3C(C(=O)c4ccccc4)Oc4ccccc4C3C2)cc1 (configuration not stated) | – | 33.9 | – | – | 85.8 | ?
COc1ccccc1-c1nc2cc3ccccc3cc2nc1-c1ccccc1OC | – | – | ? | ? | – | 11.7µM
COc1ccc(Cc2nc3ccc(C(=O)NCCc4cccc(C)n4)cc3o2)cc1 | – | – | · | ? | – | –
Cc1ccc(NC(=O)c2c(C)nn(-c3ccccc3)c2Cl)cc1 | – | 35.4 | – | – | 66.1 | ?
CC(=O)Nc1ccccc1OCCOc1ccc(Br)cc1 | · | – | – | – | – | –
CCS(=O)(=O)CCSc1nc2c(cc1C#N)CCCC2 | – | 12.0 | – | – | – | ·
Cc1cc(OCc2cc(C(=O)N3CCN(CC4CC4)CC3)no2)cc(C)c1Cl | – | – | · | – | – | ?
COc1cccc(OCc2cc(C(=O)N3CCN(c4ccccc4O)CC3)no2)c1 | – | 50 | · | – | 107 | ?
CCOc1ccc(N(CC(=O)Nc2cc(C)cc(C)c2)S(C)(=O)=O)cc1 | – | 59.5 | – | – | 74.8 | –
C=CCn1c(COc2ccc(Cl)cc2)nnc1SCC(=O)c1c(N)n(C)c(=O)n(C)c1=O | · | – | – | – | – | –[5.75 µM]
CC(C)c1cc(C(=O)N2CCCC(N3CCN(c4ccc(F)cc4)CC3)C2)n(C)n1 (configuration not stated) | – | – | – | ? | – | –
O=C(Nc1ccc(S(=O)(=O)Nc2ccccc2F)cc1)N1CCCCC1 | – | – | · | – | – | ?
CSCC[C@@H](C(=O)NCc1cccs1)N1Cc2ccccc2C1=O | – | – | – | · | – | 8.28µM
CC1(C)Cc2c(cnn2-c2ccc(F)cc2)C(NC(=O)c2ccco2)C1 (configuration not stated) | – | – | · | – | 22 | –
c1ccc(-c2csc3ncnc(N4CCN(Cc5ccc6c(c5)OCO6)CC4)c23)cc1 | – | – | – | 13µM | – | ?
SMILES | NS1 inh | Cycloheximide cs | Giardia FBPA inh | Pf growth 48h | Shiga inhibitor | Pf growth 96h
CSc1ccc(S(=O)(=O)Nc2c(C)n(C)n(-c3ccccc3)c2=O)cc1 | – | – | – | – | – | –
O=C(c1ccc(Cl)cc1)C1CCCN(Cc2ccc3nonc3c2)C1 (configuration not stated) | – | – | – | – | – | 10µM
O=C(CSc1ncnc2scc(-c3ccccc3)c12)N1CCN(Cc2ccc3c(c2)OCO3)CC1 | – | – | – | – | – | ?
Cc1ccc(O)c(-c2cc(C(=O)Nc3ccc(S(=O)(=O)Nc4nc(C)cc(C)n4)cc3)[nH]n2)c1 | ? | – | – | ? | – | 13.1µM
CC(=O)N1N=C(c2ccccc2OC(=O)/C=C/c2ccccc2)CC1c1ccccc1 (configuration not stated) | – | – | – | – | – | –
CCOc1ccc2c(c1)/C(=N/N1C(=O)c3ccccc3C1=O)C(=O)N2 | · | – | – | – | – | –
O=C1C=C(c2cccc(Cl)c2O)C[C@@H](c2ccc(Cl)cc2)C1 | · | · | · | 2.9µM | · | 1.5µM
NC(N)=NC1=NC(=O)C(Cc2ccccc2)S1 (configuration not stated) | – | 18.7 | – | – | – | ?
CCOC(=O)c1sc(=S)n(-c2ccccc2)c1C | – | – | – | – | – | –
Cc1ccc(N=C2NC(=O)/C(=C/c3cn(C)c4ccccc34)S2)cc1C | ? | – | – | ? | – | 4.7µM
Cc1occc1C(=O)N/N=C/c1c(O)ccc2ccccc12 | – | 35.5 | – | 2.62µM | 89.6 | –
NC(=O)Cc1ccc(C(=O)c2ccc(Cl)cc2)s1 | · | – | – | – | 57 | –
Cn1cccc1CNCCc1ccccc1F | – | – | – | – | – | 2.6µM
CC(C)(C)c1ccc(-c2nc(-c3ccncc3)no2)cc1 | – | 32 | – | – | 63 | ?
C#Cc1ccc2c(c1)C(=O)N(C)Cc1c(C(=O)OCCCOC(=O)c3ncn4c3CN(C)C(=O)c3cc(C#C)ccc3-4)ncn1-2 | · | – | – | · | – | ·
COc1ccc(C2=NN(C(=O)CCC(=O)O)C(c3ccccc3OC)C2)cc1 (configuration not stated) | – | – | – | ? | – | ?
COc1cc2c(cc1OC)C(C(=O)N(C)Cc1ccccc1)C(c1cccnc1)N(C)C2=O (configuration not stated) | · | – | – | – | – | 3.7µM
Cc1ccc(S(=O)(=O)c2c(N)n(CCN3CCOCC3)c3nc4ccccc4nc23)cc1C | – | – | – | ? | – | –
CC1CCC/C(=C\Nc2ccc(O)cc2)C1=O (configuration not stated) | – | 52 | 7.9µM | – | 80 | –
COc1cccc2c1OC1(CCN(C(C)C)CC1)N1N=C(c3cccnc3)CC21 (configuration not stated) | – | 53.0 | – | – | 90.3 | –
CCOC(=O)c1c(N)sc(C(O)(C(F)(F)F)C(F)(F)F)c1-c1ccc(OC)cc1OC | – | – | – | 11.7µM | – | ?
COc1ccc(NC(=O)c2ccc(S(=O)(=O)N(C)C)cc2)cc1 | – | – | – | – | – | ?
O=C(N/N=C\c1c(O)ccc2ccccc12)c1ccc(O)cc1 | – | – | – | ? | – | –
Nc1nc(CN2CCCCCC2)nc(Nc2ccccc2)n1 | – | – | – | – | – | ?
Cn1c(COc2ccc(Cl)cc2)nnc1SCC(=O)NC1CCCC1 | – | – | · | – | – | ?
SMILES | NS1 inh | Cycloheximide cs | Giardia FBPA inh | Pf growth 48h | Shiga inhibitor | Pf growth 96h
CCN(CC)CCNC(=O)c1ccc(NC(=O)c2ccc(Cl)c(S(=O)(=O)N3CCCCCC3)c2)cc1 | – | – | – | 1.65µM | – | –
CCC1CCCCN1S(=O)(=O)c1ccc(C(=O)Nc2nnc(-c3cccs3)o2)cc1 (configuration not stated) | – | – | ? | 10µM | – | –
CC(C)(Cc1ccccc1)/[N+]([O-])=C\c1ccccc1 | · | · | · | – | · | –
NC1=NC(=Nc2ccccc2)c2ccccc21 | – | – | – | – | – | ?
COc1ccc(/C=C/C(=O)c2ccc3c(c2)OCCO3)cc1[N+](=O)[O-] | – | – | – | – | – | –
Cc1ccc(NC(=O)C2(S(=O)(=O)c3ccc(Cl)cc3)CC2)c(Br)c1 | – | – | – | ? | – | ?
CCNc1ncc2nc(-c3cccs3)c(=O)n(C)c2n1 | · | · | – | · | · | ·
O=C(Cn1nnc(-c2cccs2)n1)NCc1cccs1 | · | 65 | – | – | – | –

Compound activity deposited in PubChem BioAssay by National Center for Advancing Translational Sciences (NCATS).
